In PubChem BioAssay (NCATS):
Inconclusive results are not listed. Activity calls are given as the source filed them. Unless noted, the call rests on the fitted dose curve.

How the values were obtained:
[1] = molecular target: Ubiquitin carboxyl-terminal hydrolase 1 (Homo sapiens) (UniProt O94782); test: Inhibitors of USP1/UAF1: Pilot qHTS (AID 504865; active means well fitted curve in the direction sought with a large enough effect; an effect the other way counts as inactive or inconclusive;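 further: rhodamine fluorescence freed from ubiquitin-rhodamine substrate followed over time; top concentration of the series differs between compounds; on the % scale 0 is the no-effect control and ±100 the full control effect; nearly all actives have a fitted effect of over 35% in size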)
Chain of Ubiquitin carboxyl-terminal hydrolase 1 (Homo sapiens) (O94782 whole entry, looked up): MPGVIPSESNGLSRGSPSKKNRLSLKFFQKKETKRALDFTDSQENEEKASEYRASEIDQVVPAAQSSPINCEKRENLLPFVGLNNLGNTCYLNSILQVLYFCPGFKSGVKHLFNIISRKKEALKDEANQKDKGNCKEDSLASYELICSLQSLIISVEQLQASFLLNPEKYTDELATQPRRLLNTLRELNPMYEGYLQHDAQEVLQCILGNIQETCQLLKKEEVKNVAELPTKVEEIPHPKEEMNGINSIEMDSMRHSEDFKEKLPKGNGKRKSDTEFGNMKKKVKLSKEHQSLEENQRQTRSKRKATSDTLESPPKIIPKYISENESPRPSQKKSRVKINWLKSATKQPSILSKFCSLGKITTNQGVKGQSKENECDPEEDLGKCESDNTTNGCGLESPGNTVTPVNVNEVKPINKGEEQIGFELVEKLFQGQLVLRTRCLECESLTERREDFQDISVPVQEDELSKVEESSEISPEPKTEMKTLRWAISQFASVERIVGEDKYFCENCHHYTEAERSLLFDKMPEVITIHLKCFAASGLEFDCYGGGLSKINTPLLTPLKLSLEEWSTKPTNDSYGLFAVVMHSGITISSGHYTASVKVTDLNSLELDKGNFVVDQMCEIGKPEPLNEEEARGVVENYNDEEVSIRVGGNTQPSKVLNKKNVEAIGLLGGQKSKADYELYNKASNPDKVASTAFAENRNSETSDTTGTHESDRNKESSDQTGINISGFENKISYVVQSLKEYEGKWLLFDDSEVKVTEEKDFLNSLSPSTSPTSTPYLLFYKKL
How it was run: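 USP1/UAF1 complex (1nM) preincubated with compound 15 min at room temperature, then Ub-Rho substrate (150nM final) added. Fluorescence read kinetically at 480/540 nm, 6 reads every 60 seconds. Buffer: 50mM HEPES pH 7.8, 0.5mM EDTA, 0.1 mg/ml BSA, 1mM TCEP, 0.01% Tween-20.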

[2] = molecular target: Estrogen receptor (Homo sapiens) (UniProt P03372); test: qHTS assay for small molecule antagonists of estrogen receptor alpha signaling (AID 588513; active means well fitted curve in the direction sought with a large enough effect in the signal ratio, with a control signal flat, not every such curve was filed as active; the % refers to the signal ratio; further: on the % scale 0 is the no-effect control and ±100 the full control effect)
Chain of Estrogen receptor (Homo sapiens) (P03372 whole entry, looked up): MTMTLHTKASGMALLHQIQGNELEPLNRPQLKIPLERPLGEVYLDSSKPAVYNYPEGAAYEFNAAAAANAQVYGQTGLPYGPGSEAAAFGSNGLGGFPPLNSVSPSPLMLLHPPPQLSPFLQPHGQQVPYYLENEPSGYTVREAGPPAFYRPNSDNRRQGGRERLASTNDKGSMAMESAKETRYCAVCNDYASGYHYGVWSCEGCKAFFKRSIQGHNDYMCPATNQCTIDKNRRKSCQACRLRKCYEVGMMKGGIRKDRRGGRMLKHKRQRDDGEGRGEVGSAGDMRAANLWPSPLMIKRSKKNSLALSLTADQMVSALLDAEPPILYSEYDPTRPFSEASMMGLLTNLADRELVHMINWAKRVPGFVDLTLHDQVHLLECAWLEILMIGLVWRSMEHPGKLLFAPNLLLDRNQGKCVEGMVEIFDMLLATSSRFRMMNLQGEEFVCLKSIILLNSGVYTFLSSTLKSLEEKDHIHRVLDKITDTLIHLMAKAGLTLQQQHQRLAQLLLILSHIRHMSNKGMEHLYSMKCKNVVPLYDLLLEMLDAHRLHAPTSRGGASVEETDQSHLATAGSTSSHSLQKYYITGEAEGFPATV
How it was run: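 ER-alpha-UAS-bla GripTite HEK 293 cells in medium with 2% charcoal/dextran-treated FBS were preincubated 4 h at 37 C, dosed with compound (1:2 titration), stimulated with 0.5nM 17-beta-estradiol for 18 h, then read by CCF4 beta-lactamase fluorescence.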

[3] = molecular target: Peroxisome proliferator-activated receptor gamma (Homo sapiens) (UniProt P37231); test: qHTS assay for small molecule agonists of peroxisome proliferator-activated receptor gamma signaling (AID 588536; active means well fitted curve in the direction sought with a large enough effect in the signal ratio, with a control signal flat, not every such curve was filed as active; the % refers to the signal ratio;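 further: 0% = DMSO basal wells and 100% = rosiglitazone at 2 µM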)
Chain of Peroxisome proliferator-activated receptor gamma (Homo sapiens) (P37231 whole entry, looked up): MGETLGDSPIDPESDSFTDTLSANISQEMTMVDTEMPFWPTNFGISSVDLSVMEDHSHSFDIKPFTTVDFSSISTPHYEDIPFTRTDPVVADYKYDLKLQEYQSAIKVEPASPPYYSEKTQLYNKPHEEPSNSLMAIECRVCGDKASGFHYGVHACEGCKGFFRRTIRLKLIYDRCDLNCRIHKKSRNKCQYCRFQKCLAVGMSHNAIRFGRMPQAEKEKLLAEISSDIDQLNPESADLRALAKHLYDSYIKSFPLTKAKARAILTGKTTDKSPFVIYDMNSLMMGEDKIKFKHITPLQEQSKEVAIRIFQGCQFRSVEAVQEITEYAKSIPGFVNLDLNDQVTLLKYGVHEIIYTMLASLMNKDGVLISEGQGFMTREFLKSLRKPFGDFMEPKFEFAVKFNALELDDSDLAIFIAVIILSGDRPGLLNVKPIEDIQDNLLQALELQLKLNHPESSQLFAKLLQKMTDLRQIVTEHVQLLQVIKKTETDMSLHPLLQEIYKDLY
How it was run: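 Cells were plated and held 6–6.5 h at 37 C, then compounds were added as a titration series. After a further 16 h, CCF4 dye was loaded for 2 h at room temperature and emission at 460/530 nm recorded.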

[4] = molecular target: Vitamin D3 receptor (Homo sapiens) (UniProt P11473); test: qHTS assay for small molecule antagonists of vitamin D receptor signaling (AID 588541);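 further: receptor activated by calcitriol during compound treatment; on the % scale 0 is the no-effect control and ±100 the full control effect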
Chain of Vitamin D3 receptor (Homo sapiens) (P11473 whole entry, looked up): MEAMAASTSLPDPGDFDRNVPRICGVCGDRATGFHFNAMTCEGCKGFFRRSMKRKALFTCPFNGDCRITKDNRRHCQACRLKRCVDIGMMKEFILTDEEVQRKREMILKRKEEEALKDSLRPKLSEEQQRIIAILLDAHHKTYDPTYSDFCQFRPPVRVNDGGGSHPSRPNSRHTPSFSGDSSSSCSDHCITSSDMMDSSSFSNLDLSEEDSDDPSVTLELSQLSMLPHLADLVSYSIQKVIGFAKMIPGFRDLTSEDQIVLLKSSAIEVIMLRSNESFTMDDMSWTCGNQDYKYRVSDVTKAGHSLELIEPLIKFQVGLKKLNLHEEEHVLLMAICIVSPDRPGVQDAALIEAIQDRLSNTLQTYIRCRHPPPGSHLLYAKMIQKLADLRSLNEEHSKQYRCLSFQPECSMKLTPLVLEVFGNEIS
How it was run: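 Antagonist-mode beta-lactamase reporter assay: HEK293T VDR-UAS-bla cells were exposed to titrated compound alongside 1-alpha,25-dihydroxyvitamin D3 at 3 nM final for 16 h. Values were normalized to the 50 nM agonist control and DMSO basal, with IC50 and efficacy from Hill equation fits.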

[5] = qHTS assay for small molecule antagonists of retinoid X receptor alpha signaling (AID 588546; active means well fitted inhibition curve with a large enough effect in the signal ratio, with a control signal flat, not every such curve was filed as active; the % refers to the signal ratio; further: potency means the concentration at half of the fitted maximal effect); details: HEK293T RXRa-UAS-bla, beta-lactamase ratio, antagonist mode; measured here: W530 green channel, cytotoxicity proxy
How it was run: (§1)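 Beta-lactamase reporter inhibition, read as CCF4 fluorescence ratio (ex 405, em 460/530 nm) after 2 h at RT. HEK293T UAS-bla cells, 2500/well, were stimulated with 9-cis-RA at 500 or 100 nM final alongside test compound for 18 h at 37 C.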

[6] = molecular target: Retinoic acid receptor RXR-alpha (Homo sapiens) (UniProt P19793); test: as above; details: HEK293T RXRa-UAS-bla, beta-lactamase ratio, antagonist mode
Chain of Retinoic acid receptor RXR-alpha (Homo sapiens) (P19793 whole entry, looked up): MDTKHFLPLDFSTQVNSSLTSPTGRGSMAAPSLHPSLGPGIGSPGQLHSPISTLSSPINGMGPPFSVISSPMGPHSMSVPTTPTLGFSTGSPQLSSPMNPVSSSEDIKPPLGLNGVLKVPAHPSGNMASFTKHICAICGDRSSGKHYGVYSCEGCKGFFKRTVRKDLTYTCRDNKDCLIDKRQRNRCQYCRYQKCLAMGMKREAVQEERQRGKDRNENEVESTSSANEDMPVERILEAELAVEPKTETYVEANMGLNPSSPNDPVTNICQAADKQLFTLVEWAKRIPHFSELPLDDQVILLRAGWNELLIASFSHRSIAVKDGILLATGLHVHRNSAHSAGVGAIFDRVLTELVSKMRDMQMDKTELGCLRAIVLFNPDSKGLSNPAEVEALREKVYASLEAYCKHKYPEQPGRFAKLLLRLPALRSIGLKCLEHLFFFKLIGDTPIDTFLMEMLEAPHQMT
How it was run: as §1

[7] = molecular target: Thyroid hormone receptor beta (Homo sapiens) (UniProt P10828); test: qHTS assay for small molecule antagonists of thyroid hormone receptor beta signaling (AID 588547; active means well fitted inhibition curve with a large enough effect in the signal ratio, with a control signal flat, not every such curve was filed as active; the % refers to the signal ratio;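 further: cells stimulated with 0.4 nM T3 agonist during compound exposure; on the % scale 0 is the no-effect control and ±100 the full control effect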); details: TR-UAS-bla HEK293, beta-lactamase ratio, antagonist mode, 18 h
Chain of Thyroid hormone receptor beta (Homo sapiens) (P10828 whole entry, looked up): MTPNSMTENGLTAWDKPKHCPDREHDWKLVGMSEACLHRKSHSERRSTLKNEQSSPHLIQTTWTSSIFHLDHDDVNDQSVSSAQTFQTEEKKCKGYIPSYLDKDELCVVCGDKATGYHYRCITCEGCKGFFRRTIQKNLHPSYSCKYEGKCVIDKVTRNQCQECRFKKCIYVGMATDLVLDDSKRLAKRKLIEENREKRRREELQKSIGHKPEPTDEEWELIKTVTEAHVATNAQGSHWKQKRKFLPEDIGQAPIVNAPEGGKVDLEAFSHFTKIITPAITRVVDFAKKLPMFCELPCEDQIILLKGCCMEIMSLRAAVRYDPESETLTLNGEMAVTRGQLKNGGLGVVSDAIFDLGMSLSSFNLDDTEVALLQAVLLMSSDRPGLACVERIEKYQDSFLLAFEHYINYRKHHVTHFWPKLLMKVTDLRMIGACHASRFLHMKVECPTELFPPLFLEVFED
How it was run: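 Inhibition of T3-driven (0.4nM final) beta-lactamase reporter activity was measured over 0.59 nM to 92 uM compound after 18 h at 37 C. The cells were GripTite HEK293 TR-UAS-bla in charcoal/dextran-stripped serum, with CCF4 ratio read-out and IC50 from Hill fits.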

[8] = qHTS assay for small molecule agonists of the antioxidant response element (ARE) signaling pathway (AID 651741; active means well fitted activation curve with a large enough effect in the signal ratio; the % refers to the signal ratio; further: potency means the concentration at half of the fitted maximal effect)
How it was run: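 Beta-lactamase reporter under ARE control in HepG2 cells, 2,000 per well, was induced by 16 h compound treatment at 37 C. Read-out was fluorescence from LiveBLAzer B/G FRET substrate after 2 h at room temperature.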

[9] = qHTS assay for small molecule disruptors of the mitochondrial membrane potential - 1 hr assay (AID 651754); further: potency means the concentration at half of the fitted maximal effect; nearly all actives have a fitted effect of over 35% in size
How it was run: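 Loss of mitochondrial potential shifts the cationic dye from red mitochondrial aggregates to green cytoplasmic monomers. Cells (HepG2) are treated with compound for 1 hr before a 30 min dye incubation at 37C.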

[10] = qHTS assay to identify small molecules that stimulate interleukin-8 (IL-8) secretion (AID 651758; active means well fitted activation curve with a large enough effect in the signal ratio; the % refers to the signal ratio; further: 0% is about no effect)
How it was run: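 Secreted IL-8 measured homogeneously by TR-FRET (two labelled anti-IL-8 antibodies, 1-3 h at room temperature) after a 16 h, 37 C compound treatment of THP-1 cells at 2000 cells/well.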

[11] = molecular target: Arylsulfatase A (Homo sapiens) (UniProt P15289); test: qHTS screen for enhancers of Arylsulfatase A (ASA1): LOPAC Validation Assay (AID 720538; active means well fitted curve in the direction sought with a large enough effect; an effect the other way counts as inactive or inconclusive; further: 0% is about no effect)
Chain of Arylsulfatase A (Homo sapiens) (P15289 whole entry, looked up): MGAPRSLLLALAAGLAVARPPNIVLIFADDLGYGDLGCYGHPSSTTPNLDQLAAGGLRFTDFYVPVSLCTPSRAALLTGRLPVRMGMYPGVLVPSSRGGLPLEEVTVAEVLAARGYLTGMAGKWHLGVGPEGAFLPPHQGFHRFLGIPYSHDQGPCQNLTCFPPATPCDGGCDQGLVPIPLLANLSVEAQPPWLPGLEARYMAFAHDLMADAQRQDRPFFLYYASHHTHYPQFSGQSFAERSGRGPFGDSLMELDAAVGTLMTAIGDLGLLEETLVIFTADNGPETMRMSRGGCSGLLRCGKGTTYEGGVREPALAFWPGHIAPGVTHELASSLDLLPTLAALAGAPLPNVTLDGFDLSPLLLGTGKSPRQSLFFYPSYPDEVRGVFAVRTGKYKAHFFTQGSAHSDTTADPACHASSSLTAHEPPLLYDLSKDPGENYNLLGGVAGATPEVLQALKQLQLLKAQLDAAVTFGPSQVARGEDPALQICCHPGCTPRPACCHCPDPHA
How it was run: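 SV40-transformed skin fibroblasts from an MLD patient (ASA-I179S) were treated with compounds for 48h at 37 degree C, then lysed with 0.5mM pNCS final substrate for 14h at room temperature; NaOH stop, fluorescence read (Ex=525 nm; Em=598 nm).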

[12] = qHTS profiling of the MIPE4 collection as inhibitors of Plasmodium falciparum (3D7) proliferation (AID 743344; call rule not given here;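 further: scaled between DMSO vehicle wells and 0.29 µM artemisinin as full inhibition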); details: P. falciparum 3D7 in erythrocytes, SYBR Green DNA fluorescence, 72 h; at 28.5 µM (top of the series) unless noted
How it was run: (§2)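 Parasite DNA was quantified by SYBR Green I fluorescence (ex 485, em 535 nm) after overnight lysis in saponin/Triton buffer at room temperature. Cultures at 0.3% parasitemia and 2.5% hematocrit were first exposed to compound for 72 h at 37 C; signals were normalised to artemisinin (0.29 uM) and vehicle wells.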

[13] = qHTS profiling of the MIPE4 collection as inhibitors of Plasmodium falciparum (DD2) proliferation (AID 743345; call rule not given here); details: P. falciparum Dd2 in erythrocytes, SYBR Green DNA, 72 h; at 28.5 µM (top of the series) unless noted
How it was run: as §2

[14] = qHTS profiling of the MIPE4 collection as inhibitors of Plasmodium falciparum (DD2) proliferation (Rep 2) (AID 743346; call rule not given here); details: P. falciparum Dd2 in erythrocytes, SYBR Green DNA, 72 h; at 28.5 µM (top of the series) unless noted
How it was run: as §2

[15] = qHTS profiling of the MIPE4 collection as inhibitors of Plasmodium falciparum (HB3) proliferation (AID 743347; call rule not given here;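 further: plate controls were DMSO vehicle wells for no effect and artemisinin wells for full effect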); details: P. falciparum HB3 in erythrocytes, SYBR Green DNA, 72 h; at 28.5 µM (top of the series) unless noted
How it was run: as §2

[16] = qHTS for Inhibitors of the Functional Ribonucleoprotein Complex (vRNP) of Lassa (LASV) Arenavirus: LASV Primary Screen - GLuc reporter signal (AID 1347082; calls by dose curve; tested in HEK293 reporter line; further: on the % scale 0 is the no-effect control and ±100 the full control effect; nearly all actives have a fitted effect of over 60% in size)
[17] = qHTS for Inhibitors of the Functional Ribonucleoprotein Complex (vRNP) of Lassa (LASV) Arenavirus: Viability assay - alamar blue signal for LASV Primary Screen (AID 1347083; calls by dose curve; tested in HEK293 reporter line; further: on the % scale 0 is the no-effect control and ±100 the full control effect; nearly all actives have a fitted effect of over 80% in size)
[18] = qHTS for Inhibitors of the Functional Ribonucleoprotein Complex (vRNP) of Lymphocytic Choriomeningitis Arenaviruses (LCMV): Viability assay - alamar blue signal for LCMV Primary Screen (AID 1347085; calls by dose curve; tested in HEK293 reporter line; further: on the % scale 0 is the no-effect control and ±100 the full control effect; nearly all actives have a fitted effect of over 80% in size)
[19] = molecular target: Nucleoprotein (Lymphocytic choriomeningitis virus (strain Armstrong)) (UniProt P09992); test: qHTS for Inhibitors of the Functional Ribonucleoprotein Complex (vRNP) of Lymphocytic Choriomeningitis Arenaviruses (LCMV): LCMV Primary Screen - GLuc reporter signal (AID 1347086); further: on the % scale 0 is the no-effect control and ±100 the full control effect; nearly all actives have a fitted effect of over 70% in size
Chain of Nucleoprotein (Lymphocytic choriomeningitis virus (strain Armstrong)) (P09992 whole entry, looked up): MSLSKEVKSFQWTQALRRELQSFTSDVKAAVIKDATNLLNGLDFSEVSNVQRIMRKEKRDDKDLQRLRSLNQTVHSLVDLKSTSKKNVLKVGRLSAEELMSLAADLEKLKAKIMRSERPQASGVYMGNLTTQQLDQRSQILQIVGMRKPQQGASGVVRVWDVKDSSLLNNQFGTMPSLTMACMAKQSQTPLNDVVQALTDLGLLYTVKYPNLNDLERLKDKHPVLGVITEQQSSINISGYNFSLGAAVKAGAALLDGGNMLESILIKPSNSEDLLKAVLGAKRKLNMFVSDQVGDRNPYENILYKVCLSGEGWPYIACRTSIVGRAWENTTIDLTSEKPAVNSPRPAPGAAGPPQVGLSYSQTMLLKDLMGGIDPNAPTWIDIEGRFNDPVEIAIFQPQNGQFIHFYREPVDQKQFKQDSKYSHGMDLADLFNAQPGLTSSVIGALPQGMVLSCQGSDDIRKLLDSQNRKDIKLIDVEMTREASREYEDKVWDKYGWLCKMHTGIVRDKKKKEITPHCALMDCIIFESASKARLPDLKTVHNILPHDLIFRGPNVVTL

[20] = Primary qHTS for Huh7 cytotoxicity: counterscreen for inhibitors of MERS-S pseudotyped particle cell entry (AID 1479147); details: outcome: dose series up to 57.1 µM unless noted; further: on the % scale 0 is the no-effect control and ±100 the full control effect
[21] = Primary qHTS for Vero E6 cytotoxicity: counterscreen for inhibitors of SARS-S pseudo-typed particle cell entry (AID 1479150); details: outcome: dose series up to 57.1 µM unless noted
[22] = Confirmatory qHTS to identify inhibitors of SARS-CoV-2 cell entry (AID 1645844); further: potency means the concentration at half of the fitted maximal effect; nearly all actives have a fitted effect of over 45% in size
How it was run: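 Luminescence entry read-out after 48 h: spike-pseudotyped MLV particles (Wuhan-Hu-1, 19-aa C-terminal truncation) added to compound-pretreated (1 h) HEK293-ACE2 cells; Data were normalised to bald PP and spike PP wells.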

[23] = VSVG counterscreen qHTS to identify inhibitors of SARS-CoV-2 cell entry (AID 1645847); further: potency means the concentration at half of the fitted maximal effect; nearly all actives have a fitted effect of over 65% in size
How it was run: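 HEK293-ACE2 cells (Expi293F stably expressing human ACE2) were pretreated with compound for 1 h at 37 °C, then infected with MLV-based VSV-G pseudotyped particles for 48 h. Luciferase luminescence was normalized to VSV-G PP and bald PP wells.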

CC(=O)[C@H]1CC[C@H]2[C@@H]3CCC4=CC(=O)CC[C@]4(C)[C@H]3CC[C@]12C
31%: growth, % of control [15]
38.5%: parasite growth, % of DMSO control [12]
85%: parasite growth remaining, % of DMSO control (lower = more inhibition) [13]
active: Potency [6] 35.5 µM | Potency [8] 37.6 µM | Potency [9] 11.9 µM | Potency [22] 24.1 µM | Potency [23] 17.1 µM
1.42%: max response [5]
30.4%: parasite growth, % of control (lower = inhibition) [14]
inactive: Potency [1] | Potency [2] | outcome [3] | outcome [4] | activity change % (negative = inhibition) [7] -26.1% | Potency [10] | Potency [11] | Potency [16] | Potency [17] | Potency [18] | Potency [19] | outcome [20] | outcome [21]
